Here are results for 39 molecules from PubChem BioAssay (EPA / NIEHS).

As usually defined, the AC50 is the midpoint of the concentration-response curve, whichever way the signal moves.

Inconclusive results are not listed. Activity calls are given as the source filed them. Rule for the calls: active = hit-call score of the fitted dose curve at least 0.9, where 1 is the maximum; inconclusive = response in the unintended direction; inactive = score below 0.9.

The target in the test is Androgen receptor (Homo sapiens) (UniProt P10275). Nature of the test: ATG_AR_TRANS: Attagene TRANS-FACTORIAL HepG2 Assay for human Androgen Receptor (AR) (AID 2282973). The following applies: HepG2 Attagene TRANS-FACTORIAL AR reporter transcription. The method in brief: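 HepG2 cells transiently transfected with multiplexed GAL4-UAS reporter units and chimeric NR-Gal4 fusion; 24 h compound exposure. Reporter mRNA measured by RT-PCR, 6-FAM labelling, HpaI digestion and capillary electrophoresis; gain-of-signal fitted relative to DMSO baseline.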
Sequence of Androgen receptor (Homo sapiens) (P10275 whole entry, looked up, the tested form may be a part): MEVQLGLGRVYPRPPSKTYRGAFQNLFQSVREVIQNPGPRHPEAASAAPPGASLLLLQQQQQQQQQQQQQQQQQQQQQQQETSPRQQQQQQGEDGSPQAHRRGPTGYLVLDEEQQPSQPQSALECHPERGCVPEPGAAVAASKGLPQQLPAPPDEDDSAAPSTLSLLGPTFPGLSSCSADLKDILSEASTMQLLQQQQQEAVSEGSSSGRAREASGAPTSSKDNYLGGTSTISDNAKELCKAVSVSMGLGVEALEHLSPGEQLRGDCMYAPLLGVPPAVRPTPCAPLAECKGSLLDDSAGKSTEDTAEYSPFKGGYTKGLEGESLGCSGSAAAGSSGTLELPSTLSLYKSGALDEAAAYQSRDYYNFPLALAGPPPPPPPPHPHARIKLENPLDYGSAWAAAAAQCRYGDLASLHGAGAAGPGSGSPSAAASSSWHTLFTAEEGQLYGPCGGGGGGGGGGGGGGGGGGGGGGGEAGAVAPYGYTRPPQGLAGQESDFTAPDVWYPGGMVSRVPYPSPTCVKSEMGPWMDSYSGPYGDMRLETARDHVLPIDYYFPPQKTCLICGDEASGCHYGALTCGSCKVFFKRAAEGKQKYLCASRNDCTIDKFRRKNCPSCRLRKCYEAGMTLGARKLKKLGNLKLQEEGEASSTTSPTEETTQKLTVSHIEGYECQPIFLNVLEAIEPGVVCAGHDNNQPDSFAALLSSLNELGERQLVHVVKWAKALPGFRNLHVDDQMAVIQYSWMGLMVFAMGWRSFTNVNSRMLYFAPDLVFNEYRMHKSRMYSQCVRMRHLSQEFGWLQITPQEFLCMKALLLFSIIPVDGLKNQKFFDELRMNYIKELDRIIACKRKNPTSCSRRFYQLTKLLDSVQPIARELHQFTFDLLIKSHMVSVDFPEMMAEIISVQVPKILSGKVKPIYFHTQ
For `O=CC(F)(F)C(F)(F)C(F)(F)F`, the result was inactive. The same measure, in the same setting: for `CN(C)Cc1ccccc1O` the value was “inactive”. Consider `CC(=O)O[C@@H]1C[C@@H]2CC[C@@]1(C)C2(C)C`, for which the call was inactive. Turning to `CCCCCCCC(OC)OC`, the result was inactive.

For `CCC(O)CO` (centres undefined), the molecule was classed as inactive. For the molecule `Nc1cc([N+](=O)[O-])ccc1O`, the outcome was inactive. On to `COC(F)(C(F)F)C(F)(F)F` (centres undefined), for which the result was inactive. Consider `O=S(=O)(O)CCC(F)(F)C(F)(F)C(F)(F)C(F)(F)C(F)(F)C(F)(F)C(F)(F)C(F)(F)F`, for which the result was inactive.

With `CCCCCCCCCCCCCCCCCC[N+](C)(C)C`, the AC50 is 14.5 µM (active).

Regarding `CCCCCCOC(=O)C(C)CC` (centres undefined), the molecule was called inactive. As for `CC1COC(=O)O1` (centres undefined), the call was inactive. On to `CCN(CC)c1ccc(C(=C2C=CC(=[N+](CC)CC)C=C2)c2ccc(S(=O)(=O)O)cc2S(=O)(=O)[O-])cc1`, for which the result was inactive. On to `C=C(C)[C@@H]1CC=C(C)C(=O)C1`, for which the result was inactive. For the molecule `COc1cc(/C=C/C(=O)CC(=O)/C=C/c2ccc(O)c(OC)c2)ccc1O`, the molecule was classed as inactive. As for `CC(C)CCCCCCc1ccc(OCCOCCO)cc1`, the call was inactive. For the molecule `CC(C)CCCC(C)CCO` (centres undefined), the call was inactive. `COc1nccnc1CC(C)C`: the call was inactive.

Regarding `COC(F)(F)C(F)(C(F)(F)F)C(F)(F)F`, the molecule was called inactive. Same read-out and setting: for `CCCc1ccc(OC)cc1` the value was “inactive”; for `CC=C(C)C(C)=O`, “inactive”; for `CC=C(C)C=CC=C(C)C`, “inactive”. As for `CCCOCCOCCOCCO`, the call was inactive. Consider `CCCCC[Si](OCC)(OCC)OCC`, for which the outcome was inactive.

For the molecule `C=CCOC(=O)/C=C\C(=O)OCC=C`, the outcome was inactive. In the case of `Clc1cccnc1`, the call was inactive. Consider `CC(C)(CO)COC(=O)C(C)(C)CO`, for which the result was inactive. With `CO[Si](CCCNCCN)(OC)OC`, the molecule was classed as inactive. As for `CCCOC(=O)c1ccc(C(=O)OCCC)nc1`, the outcome was inactive. Turning to `FC(F)(F)C(F)(F)C(F)(F)C(F)(F)C(F)(F)C(F)(F)C(F)(F)C(F)(F)F`, the outcome was inactive. As for `C=CCOCC(O)CCl` (centres undefined), the outcome was inactive.

Take `FC(F)(F)N1C(F)(F)C(F)(F)OC(F)(F)C1(F)F`: the result was inactive.

In the case of `CCCCCCCCN(C)CCCCCCCC`, the molecule was called inactive. Same read-out and setting: the value for `O=P(O)(O)CCC(F)(F)C(F)(F)C(F)(F)C(F)(F)C(F)(F)C(F)(F)C(F)(F)C(F)(F)F` was “inactive”; that for `CC(CC(C)(C)C)CC(C)(C)CC(C)(C)C` (centres undefined) was “inactive”; that for `FC(OC(F)(F)C(F)(F)C(F)(F)F)C(F)(F)F` (centres undefined) was “inactive”. Regarding `COC(=O)C(F)(F)C(F)(F)C(F)(F)C(F)(F)C(F)(F)F`, the molecule was called inactive. `CCN=c1cc2oc3cc(NCC)c(C)cc3c(-c3ccccc3C(=O)OCC)c-2cc1C`: the molecule was called inactive. As to `COC(=O)c1cccc(C)c1S(=O)(=O)NC(=O)Nc1nc(OCC(F)(F)F)nc(N(C)C)n1`, the molecule was classed as inactive.

Turning to `CCC(=O)C1CC(C(C)C)CC=C1C` (centres undefined), the molecule was called inactive.
